Data reported in PubChem BioAssay (Tox21).
Results filed as inconclusive are left out. Where a call stands in place of a potency, no number is given. Active and inactive are the calls of the source. Calls come from the whole dose curve.

Test: qHTS assay for small molecules that induce genotoxicity in human embryonic kidney cells expressing luciferase-tagged ATAD5 - cell viability (AID 651634); note: nearly all actives have a fitted effect of over 25% in size
Details: HEK293T ATAD5-luc cells viability, CellTiter-Fluor, 15.5 h; series mostly up to 83.3 µM
From the text: National Center for Advancing Translational Sciences [NCATS]
NIH Chemical Genomics Center [NCGC]
U.S. Environmental Protection Agency [EPA]
National Institutes of Environmental Health Sciences [NIEHS]
National Toxicology Program [NTP]
U.S. Food and Drug Administration [FDA]
Enhanced Level of Genome Instability Gene 1 (ELG1; human ATAD5) protein levels increase in response to various types of DNA damage. Using a luciferase reporter-gene tagged with ElG1, a cell-based assay [developed by Kyungjae Myung, NHGRI, NIH] was used to measure the induction of ATAD5 in human embryonic kidney cells (HEK293T). So, increase in luciferase activity can be used to identify the compounds that cause genetic stress. In addition to genotoxicity, these cells were also used to test for cytotoxicity by measuring the protease activity within live cells.
Tox21 Assay Protocol Summary:
For cytotoxicity screening, 2,000 cells in 5 uL/well were dispensed into white, solid-bottom 1536-well plates using a Multidrop Combi (Thermo Scientific) dispenser. Following transfer of 23 nL compound or DMSO vehicle by a pin tool, the plates were incubated 15.5 hr at 37C and 5% CO2. 1 ul CellTiter-Fluor reagent (Promega, Madison, WI) was then added to each plate and following 30 min incubation at 37C, fluorescence intensity was quantified on a ViewLux CCD-based plate reader.
Potency is the fitted concentration of half-maximal effect.

Structure (SMILES) | Potency
CN1C(=O)c2ccccc2C1=O | inactive
CCC1CO1 (stereo not given) | inactive
C[C@@H](O)[C@H]1C(=O)N2C(C(=O)O)=C([C@H]3CCCO3)S[C@H]12 | inactive
CC(=O)[C@H]1[C@H](C#N)C[C@H]2[C@@H]3CC=C4C[C@@H](O)CC[C@]4(C)[C@H]3CC[C@@]21C | inactive
CC(C)=CCC/C(C)=C/CC/C(C)=C/CCC(=O)OC/C=C(\C)CCC=C(C)C | inactive
Nc1ccc(N=Nc2ccccc2)c(N)c1 | 67.1 µM (active)
CCCCCC#CC(=O)OC | inactive
CC(CO)CO | inactive
C/C=C(/C(=C/C)c1ccc(O)cc1)c1ccc(O)cc1 | inactive
COc1cc(C(=O)NCCCCCC(=O)O)cc(OC)c1OC | inactive
CCN(CC)CCNC(=O)COc1ccc(OC)cc1 | inactive
C[C@]1(Cn2ccnn2)[C@H](C(=O)O)N2C(=O)C[C@H]2S1(=O)=O | inactive
C=COCC(C)C | inactive
O=c1[nH]ncc2ccccc12 | inactive
O=C(Nc1cccc2c(=O)cc(-c3nn[nH]n3)oc12)c1ccc(OCCCCc2ccccc2)cc1 | inactive
CN1C(=O)N(c2ccccc2Br)Cc2cnc(Nc3ccc4c(c3)OCC(CO)O4)nc21 (stereo not given) | 54.5 µM (active)
C[C@]12CC[C@@H]3c4ccc(O)cc4CC[C@H]3[C@@H]1CC[C@@H]2OC(=O)CCC1CCCC1 | inactive
Cc1ccc2c(Br)cc(Br)c(O)c2n1 | inactive
CCC(=O)C1CC(C(C)C)CC=C1C (stereo not given) | inactive
CCCCCCCCC(CCCCCC)C(=O)O (stereo not given) | inactive

Structure (SMILES) | Potency
O=C(/C=C/c1ccc(O)c(O)c1)O[C@@H]1C[C@@](OC(=O)/C=C/c2ccc(O)c(O)c2)(C(=O)O)C[C@@H](O)[C@@H]1O | inactive
C=C(C)[C@@H]1CCC2=CCC[C@@H](C)[C@]2(C)C1 | inactive
CO/N=C(/C(=O)N[C@@H]1C(=O)N2C(C(=O)O)=C(COC(N)=O)CS[C@H]12)c1ccco1 | inactive
CC(C)=CC(=O)C=C(C)C | inactive
CC(C)COCC(CN(Cc1ccccc1)c1ccccc1)N1CCCC1 (stereo not given) | 9.44 µM (active)
O=C1NC(=O)c2cc([N+](=O)[O-])ccc21 | inactive
CCCCCCCC/C=C\CCCCCCCCCCCC(=O)O | inactive
Oc1cccc(Nc2ccccc2)c1 | inactive
N#[N+]c1ccc2c(S(=O)(=O)[O-])cccc2c1O | inactive
CC(C)c1nc(CN(C)C(=O)N[C@H](C(=O)N[C@@H](Cc2ccccc2)C[C@H](O)[C@H](Cc2ccccc2)NC(=O)OCc2cncs2)C(C)C)cs1 | inactive
NCCNCCO | inactive
CC/C=C1/OC(=O)c2ccccc21 | inactive
CCCCCCCC/C=C\CCCCCCCCO | inactive
CC1(C)S[C@@H]2[C@H](NC(=O)C(c3ccccc3)S(=O)(=O)O)C(=O)N2[C@H]1C(=O)O (stereo not given in full) | inactive
OC[C@H]1O[C@@H](n2cnc3c(=S)nc[nH]c32)[C@H](O)[C@@H]1O | inactive
O=C1c2ccccc2C(=O)N1CCc1noc(-c2ccc(CN3CCCCCC3)s2)n1 | inactive
O=C(O)C[C@H](NC(=O)OCc1ccccc1)C(=O)O | inactive
CN1CCCN=C1COC(=O)C(O)(c1ccccc1)C1CCCCC1 (stereo not given) | inactive
O=C=Nc1cccc(C(F)(F)F)c1 | inactive
Cc1cc(O)ccc1O | inactive
